PubChem BioAssay (NCI)
This is part of a sample that, as a whole, favours compounds with a hit. Of some 79,000 tested, about 15% had one in any assay. No stated cut-off is given here; in the data, active means growth inhibition above about 70%; inactive means the rest.

Columns and labels:
[1] = NCI Yeast Anticancer Drug Screen. Data for the rad50 strain (AID 155);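 further: 0% = growth of vehicle-only cultures of the same strain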; details: S. cerevisiae rad50 strain growth inhibition; at 50.0 µM; hits give high values
How it was run: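 Vehicle-treated cultures provide the reference for the growth inhibition reported for compound-exposed, repair-deficient yeast.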

[2] = NCI Yeast Anticancer Drug Screen. Data for the mec2-1 strain (AID 157); details: S. cerevisiae mec2-1 strain, at 50.0 µM, hits give high values
How it was run: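 Readout is yeast growth inhibition, normalised to vehicle-treated controls, in the mec2-1 strain exposed to compound.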

[3] = NCI Yeast Anticancer Drug Screen. Data for the sgs1 mgt1 strain (AID 161);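 further: 0% = growth of cultures given vehicle only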; details: S. cerevisiae sgs1 mgt1 strain, at 50.0 µM, hits give high values
How it was run: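 Percent growth inhibition was derived by comparing compound-exposed mutant yeast with vehicle-exposed cultures. The strain carries alterations in DNA damage repair.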

[4] = NCI Yeast Anticancer Drug Screen. Data for the cln2 rad14 strain (AID 165);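 further: 0% = growth equal to vehicle treated cultures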; details: S. cerevisiae cln2 rad14 strain, at 50.0 µM, hits give high values
How it was run: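 Relative to vehicle controls, growth inhibition of compound-treated cln2 rad14 yeast was recorded.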

[5] = NCI Yeast Anticancer Drug Screen. Data for the bub3 strain (AID 167); details: S. cerevisiae bub3 mutant strain, at 50.0 µM, hits give high values
How it was run: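 Mutant yeast screening strain plus compound; vehicle-treated cultures serve as the 0% inhibition reference.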

[6] = NCI Yeast Anticancer Drug Screen. Data for the mlh1 rad18 strain (AID 175); details: S. cerevisiae mlh1 rad18 strain growth inhibition; at 50.0 µM; hits give high values
How it was run: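 Test agents were incubated with a yeast strain of defined genotype (DNA damage repair defect). Inhibition of growth was derived by comparison with vehicle-exposed cultures.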

Measured: growth inhibition

Cc1ccc2c(=O)[nH]cnc2c1
inactive: [1] -10.4% | [2] -23.2% | [3] 4.45% | [4] -7.6% | [5] 2% | [6] -2.15%

O=C1NC(=O)[C@@H](OCC2CCCCC2)[C@@H]2OCC3OC(C(O)C3O)C12 (stereo partly drawn)
inactive: [1] -33.9% | [2] -3.1% | [3] 9.9% | [4] 23.2% | [5] 10.3% | [6] -5.7%

CN(N)C(=O)Nc1ccc([N+](=O)[O-])cc1
inactive: [1] 16.4% | [2] 5.65% | [3] -2.7% | [4] 7.45% | [5] 12% | [6] -1.75%

CCNC(=O)Nc1nc2ccccc2s1
inactive: [1] -27.8% | [2] -13% | [3] 1.75% | [4] -90.7% | [5] -23.8% | [6] -21.4%

O=[N+]([O-])[C@@H]1C[C@@H]2C=C[C@H]1CC2
inactive: [1] 10.1% | [2] 0.2% | [3] 2.6% | [4] -1.3% | [5] 0.3% | [6] 0.15%

CC1CCC2c3c([nH]c4ccccc34)C3C(=O)N(C4CCCCC4)C(=O)C3C2C1 (stereo not drawn)
inactive: [1] 5.65% | [2] 0.25% | [3] 1.8% | [4] 3.05% | [5] 4.1% | [6] 2.25%

Nc1nc(N)nc(C2CC3C=CC2C3)n1 (stereo not drawn)
inactive: [1] -1.55% | [2] -13.9% | [3] -4.4% | [4] -10% | [5] 2.1% | [6] -0.95%

CC(C)(C)OC(=O)NC(Cc1ccccc1)C(=O)OCN1C(=O)C2C3C=CC(C2C1=O)C1C2C(=O)N(COC(=O)C(Cc4ccccc4)NC(=O)OC(C)(C)C)C(=O)C2C31 (stereo not drawn)
inactive: [1] 26.8% | [2] -4.1% | [3] -0.5% | [4] -6.55% | [5] 8.25% | [6] 20.4%

CCC(c1ccc(OC)cc1)c1cc2c(cc1OCC(=O)O)OCO2 (stereo not drawn)
inactive: [1] 36.6% | [2] 55.2% | [3] 57.1% | [4] 53.9% | [5] 44.5% | [6] 65.5%

CCCCCCCCCC[CH2][Sn]([CH2]CCCCCCCCCC)([CH2]CCCCCCCCCC)[CH2]CCCCCCCCCC
inactive: [1] 5.8% | [2] 7.8% | [3] -3.4% | [4] -16.3% | [5] -1.25% | [6] 23.7%

Cc1cc2nc(C(O)C(O)C(O)C(O)c3nc4cc(C)c(C)cc4[nH]3)[nH]c2cc1C (stereo not drawn)
inactive: [1] 18.9% | [2] 3.35% | [3] -9.2% | [4] -1.2% | [5] -8.65% | [6] -0.85%

Oc1ccc2ccccc2c1
inactive: [1] -10.3% | [2] -27.8% | [3] -14.8% | [4] -21.4% | [5] -16.4% | [6] 20.9%

COC1CC(OC2CCC3(C)C(=CCC4C3C(OC(C)=O)C(OC(=O)CC(C)C)C3(C)C(C(C)=O)CCC43O)C2)OC(C)C1OC1CC(OC)C(OC2CC(OC)C(OC3OC(C)C(O)C(OC)C3O)C(C)O2)C(C)O1 (stereo not drawn)
inactive: [1] 31.3% | [2] 6.55% | [3] 21.4% | [4] 16.9% | [5] -1.9% | [6] -83.5%

COC(=O)c1nc(N)[nH]c(=O)c1CCCCCc1c(C(=O)OC)nc(N)[nH]c1=O
inactive: [1] -4.8% | [2] -0.15% | [3] -9.2% | [4] 6.5% | [5] -0.3% | [6] -17.6%

C=CCc1cccc(C)c1O
inactive: [1] 18.9% | [2] -16.1% | [3] 20.4% | [4] 13.6% | [5] -2.6% | [6] 20.3%

Cc1nn(C(=O)c2ccc(Cl)cc2)c2c1C(c1ccc(O)cc1)SC(N)=N2 (stereo not drawn)
inactive: [1] -33% | [2] -49.1% | [3] -43.7% | [4] -26.8% | [5] -23.9% | [6] -31.2%

CCOc1nc(N)nc(C)c1N=Nc1ccccc1OC
inactive: [1] 12.7% | [2] 9.05% | [3] 14.4% | [4] 35.9% | [5] 11.5% | [6] 13.5%

COC(=O)C1=C(C(=O)OC)SC(=CC#CC=C2SC(C(=O)OC)=C(C(=O)OC)S2)S1
inactive: [1] 9.5% | [2] -3.35% | [3] 9.45% | [4] -59.7% | [5] -12.8% | [6] 1.6%
